In all, about 33,000 sequences were measured (“E-score (-0.5 to 0.5)”: median about -0.016, highest 2% from about 0.31 on). The full list was thinned out, with the highest values kept by preference.
Molecular target: Cst6 (UniProt P40535)
Assay: PBM E-score (8-mer binding enrichment) (E-score (-0.5 to 0.5)); higher = stronger / more preferred TF binding
Conditions: protein concentration: 200 nM; construct: GST-DNA-binding domain
Procedure, shortened: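 Masliner-normalised scans of fluorescent anti-GST signal were the basis for scoring. That signal came from GST-tagged yeast transcription factors applied at about 100-200 nM to double-stranded universal all-10-mer Agilent arrays on fresh or once-stripped slides. Each ungapped eight-base word, pooled with its reverse complement, received an E-score from the Universal PBM Analysis Suite.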

Chain of UniProt P40535 (P40535 whole entry): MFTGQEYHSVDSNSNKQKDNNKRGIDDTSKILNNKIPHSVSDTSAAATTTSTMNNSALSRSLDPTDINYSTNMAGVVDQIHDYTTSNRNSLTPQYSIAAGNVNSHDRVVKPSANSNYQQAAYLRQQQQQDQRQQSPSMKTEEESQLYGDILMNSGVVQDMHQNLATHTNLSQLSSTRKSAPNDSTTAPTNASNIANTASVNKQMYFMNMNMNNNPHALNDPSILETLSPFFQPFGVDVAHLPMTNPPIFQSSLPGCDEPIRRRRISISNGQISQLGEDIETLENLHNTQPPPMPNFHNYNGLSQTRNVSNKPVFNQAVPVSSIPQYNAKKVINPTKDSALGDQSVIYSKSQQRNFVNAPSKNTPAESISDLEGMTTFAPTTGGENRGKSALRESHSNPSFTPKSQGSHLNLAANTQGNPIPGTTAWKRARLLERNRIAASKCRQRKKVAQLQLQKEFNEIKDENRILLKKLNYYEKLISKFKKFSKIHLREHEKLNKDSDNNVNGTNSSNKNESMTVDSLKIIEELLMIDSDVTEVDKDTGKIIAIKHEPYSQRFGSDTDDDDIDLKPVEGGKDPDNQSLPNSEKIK

Sequence | PBM E-score
AAAGCGCT | 0.183
CATGTAAC | 0.014
CTCACCAC | -0.0767
GTGACGGA | 0.352
AAGATGAT | 0.229
ACGGCGCG | 0.381
AAATGATC | 0.0366
TCAAGCGA | -0.00748
GGATATAA | 0.236
AGCCGTGC | 0.24
AGTTGCTG | -0.0492
ATAATAAT | 0.238
CGGGCGAC | -0.319
TGAAGTCA | 0.372
GCGTAACA | 0.195
ACACCAAA | 0.212
ATTATAAT | 0.259
GATATTAC | 0.352
GGCCCTGA | -0.208
CTTCATAA | 0.182
AACGGCAT | 0.346
AATATGTC | 0.319
GGCGTCAA | 0.263
GCGCAATA | -0.079
AGTGACCC | -0.164

Sequence | PBM E-score
ACACGGAC | -0.00107
ACCAGCAT | -0.104
CCAATAAC | 0.135
GGCCGTGA | 0.14
ATACGGCC | 0.138
CGCCTCAG | 0.00359
ATTTCGAG | 0.0911
CTGTCACC | 0.0496
AAGACGAG | -0.203
CTGCGCTC | -0.292
GTCATCGA | 0.348
AACGGCGC | 0.251
GACCTTAA | -0.0362
GATTACGC | 0.329
CATATATC | 0.121
CTAAAGAG | -0.0139
ATGACTCA | 0.309
GCAGGCAA | -0.0304
CGTTCTCC | -0.174
ATTGCTCA | 0.192
ATGACTCC | 0.0246
GTAGTGAC | 0.332
CGAGCCTA | 0.011
GGACATAA | 0.0407
AATATTAG | 0.185

Sequence | PBM E-score
GTGACCTA | 0.192
TACCTAAA | 0.14
AAAAATAG | 0.118
ATTATGAC | 0.394
AGGTGCGA | -0.148
CCGTATAC | -0.015
AGTGATGC | 0.317
AAAGATGT | 0.13
GGGAGTCA | -0.153
ATCATAGA | 0.246
CGTACGCC | 0.111
CTCATTGA | -0.0286
CAGCTCTC | -0.172
ATAATTAT | 0.342
ACACTCCC | -0.177
CAAGGATC | -0.012
GCGGTGAA | 0.0906
ACTAGCCC | -0.0733
CCGGACGC | 8e-05
ACGTCAAG | 0.373
AAATAATA | 0.287
ACTGCAGA | -0.0111
ATTGAAAA | 0.31
ACAAAGAA | 0.247
CTTCACAA | -0.0895

Sequence | PBM E-score
ACATCATC | 0.462
CTAATTAC | 0.243
AGAACAAG | 0.113
CTTCGTAC | -0.193
CTTACTGA | -0.0696
GTGATGTA | 0.465
CATCCTAC | -0.0877
GTTGGACA | -0.0168
ATGTCAGC | 0.225
CAGACGTC | 0.113
CATTCTGC | 0.0305
ACAAGTAA | -0.0276
CTATGTCA | 0.392
CAATGATA | 0.268
CACCGTCA | 0.314
AAATACAC | 0.141
AGTGATGA | 0.284
TAATATCA | 0.319
AGTCTAGA | -0.124
AACGTCAA | 0.401
CGATGTCA | 0.319
ATGCAAAA | 0.22
ACCGTCAG | -0.0719
ATAAATTA | 0.373
ACTTCGTA | -0.0634

Sequence | PBM E-score
ACAATGGG | 0.0198
AAGCGATG | -0.134
GACACGCC | 0.0155
GGGACTCA | -0.353
GGACGACA | 0.0793
TCGCCTAA | -0.0175
GCGGCAGC | -0.104
AAATTCGT | 0.306
CTTGCGTC | 0.249
AGACGTAG | -0.133
GTACGTCA | 0.49
GGGAAAGA | -0.0768
CGATTGTA | 0.0905
CTAATAAA | 0.169
ATCGCCTA | -0.115
CTCACATC | 0.0865
AATGACAC | 0.273
GCCAAAAC | 0.00644
CGCGCGGA | 0.131
GGAGCAGA | -0.114
AATGTCAA | 0.102
CTTCCATC | -0.0839
ATAAGGGC | 0.0296
AGCGCGGC | 0.115
CCCCATTA | -0.257

Sequence | PBM E-score
ACGTAACC | 0.414
AACCATCC | -0.0939
CGGCGCGC | 0.242
GTAATAAA | 0.352
GTACGTAA | 0.449
ACGTATTA | 0.33
GACATTGA | 0.096
CTGTAAGA | 0.0332
GGAGATCA | -0.0624
ATAATGAT | 0.334
ATGTATGG | 0.0177
GAACCGCC | -0.092
CGCATCCC | -0.216
CATGACGC | 0.455
AATATGAT | 0.233
GCATCAGA | 0.159
ACGACAGA | -0.00441
GTCATCTA | 0.368
AAATAATC | 0.178
ATGTCACG | 0.396
CGTACGTA | 0.306
TCTCATCA | 0.181
GATGATTA | 0.2
AGGGCTTG | -0.0617
AGAGCGGA | -0.0178

Sequence | PBM E-score
GCCATGAC | 0.284
CACCCTCA | -0.212
ATCGTCAT | 0.448
AGACGCCA | -0.108
CTGCATCC | -0.101
ATGCCGTC | 0.323
CTATTCAA | 0.197
CTGACGTC | 0.482
ACTCCTTC | -0.234
AGGACGCC | -0.147
GTCATGCA | 0.36
GACATTTA | 0.115
GACATGAC | 0.275
AACTGTGT | 0.0284
GATTGCGC | 0.0307
CTCAGGCC | -0.258
CCTCTCCC | -0.367
CTCTCGCC | -0.249
CCGCCGTA | 0.0871
ATGACAAC | 0.302
CAACACTG | 0.0167
CCATCATC | 0.146
CGACGGAA | -0.188
CCGTAAGA | -0.0536
AGCAAGCG | -0.11

Sequence | PBM E-score
ATGTGTCA | 0.286
CATCGTCC | 0.14
GGCAGGCA | -0.193
ACGTGACT | 0.00931
GAGGAGGA | -0.288
GCTACGTA | 0.213
GCCGTGCA | 0.279
CCATAGCG | -0.0739
CCTGGGAA | -0.136
AGGCGAAT | 0.0491
CGGCGCGA | 0.35
CGGGCGTC | -0.0942
TAATGACA | 0.347
CTTCCCAC | 0.0313
AGCGGAAT | -0.0286
ACGGCGCA | 0.349
TCTGTCAA | 0.111
CATACGGC | 0.321
GCGTCAGA | 0.313
GACGTATA | 0.322
AATAAGAA | 0.312
AGAATGAG | -0.0205
CATATATA | 0.272
AAGCTATG | -0.0495
AAGCTAAG | -0.252

Sequence | PBM E-score
AGGGAAGG | -0.28
ACAATAGC | -0.178
AAAATGAT | 0.298
CTCACTCA | 0.0247
AAACGTCC | -0.0706
AGGCGGCA | 0.119
AATTATTG | 0.252
ACTACCTA | 0.0222
AACGTAAA | 0.274
TATACCGA | 0.00086
AGCCCCAC | -0.161
CGTATGAA | 0.319
TAGTGATA | 0.088
TCATAACA | 0.311
AAAGATAA | 0.308
AGGCCCAC | -0.378
GTTGCGTA | 0.264
CTAACAGC | -0.00671
TATAGGCA | -0.112
GCATGTCA | 0.287
ACATCACT | 0.401
TACCCGAA | -0.133
CCTCGTCG | -0.0925
AATGATGA | 0.334
ACGTCAAC | 0.484

Sequence | PBM E-score
CGTGAGAG | -0.269
ATATATTA | 0.336
ACGTCAGT | 0.472
AATACGGC | 0.324
CCCCTTAA | -0.212
CGCTGCAC | -0.0108
AGTGAACC | -0.0808
GGAGCATA | -0.00076
CCTGCACA | -0.179
CGTCAACC | 0.377
TATTTTAA | 0.259
CATCGCCA | 0.0609
AATCAGCT | 0.186
AAATGACG | 0.466
GGCACCAC | -0.1
TCGCGGCA | -0.0207
ATGCGTCC | -0.213
AAACGTCA | 0.463
AGTCATCA | 0.0814
GCTATATA | 0.167
ATTCGTCG | 0.0126
CTAATGGA | -0.085
AAATGTCA | 0.216
CTCACGTC | 0.14
GACAGAAA | 0.311

Sequence | PBM E-score
ATCATCGA | 0.183
GGAGATTA | 0.13
CACCATTC | 0.0213
ATCGACGA | 0.00463
CCGGATCC | -0.199
CCTCGAAA | 0.0797
AGTATGAT | 0.235
CATCATTC | 0.223
AAATGACA | 0.298
GAACAAAA | 0.186
ACATTAAA | 0.198
AATATAAT | 0.156
AACTGCCG | 0.114
AAATTATG | 0.164
AACGCCGT | 0.373
GATCATCA | 0.163
TGTCGTAA | 0.303
ATGATATA | 0.31
GTCTTAAC | 0.14
AAAAGGTA | -0.0898
CTCGGTTA | 0.0295
GCACGTTA | 0.0802
CAAAAGAA | 0.239
GAGATGTA | 0.0936
CCTAATTA | -0.00674

Sequence | PBM E-score
CCGTGACG | 0.417
TCAGGGAA | -0.141
AAATCATA | 0.275
TCAGCGCA | -0.176
CCGATCTA | -0.27
CTCCGATA | -0.203
GCAGCGCC | 0.0306
GTTGACGA | 0.192
AGGGGCCC | -0.101
AAGGGGCA | -0.178
GATACCGC | -0.0789
AGGGCAGA | -0.248
CAGCGTGA | 0.0151
CCTCACAG | -0.0712
ACGTCACC | 0.496
CTCATTTA | 0.141
CGCCCACC | -0.0447
AGTGACGG | 0.301
ACATAATC | 0.267
CTTACGCC | 0.193
ATCGTCGC | -0.0136
ATTATGTG | 0.228
CGCCTTAC | 0.163
ACGTTTCT | -0.0531
AAGTCACA | 0.119

Sequence | PBM E-score
CTGATGCA | 0.0731
GCGATGCA | -0.255
TAGCGTCA | 0.399
GATGAGAC | 0.0611
CAGACTTA | -0.094
CATAATAG | 0.202
ACATCAGA | 0.16
GGGACGCA | -0.173
AACCTTCG | 0.0222
CGTCAGAG | 0.365
ATATTCGA | -0.111
ACCGCAAC | 0.0509
GACGTCGA | 0.292
ACGATGCA | -0.00326
CGTCATAC | 0.481
AAACGCAA | 0.254
CCTATGGC | -0.219
ACTTTTCA | 0.133
CTCAGACC | -0.22
AATTAATG | 0.174
ATCATGAA | 0.17
ACTCGTGC | -0.103
AATTACGG | 0.183
ATTTATTA | 0.357
AGAAAAGA | 0.112

Sequence | PBM E-score
CTATCATA | 0.14
CGAAGTCA | 0.0581
AGTGACCA | -0.105
CATCATTA | 0.327
ATCATTGC | 0.188
CAGACCTA | -0.00947
AAAATCGA | 0.106
ACATCCGT | 0.0894
AGTTTGAC | 0.0432
GCCGCGGC | 0.31
GCTGATAC | -0.0819
CTTATGAA | 0.052
GCACGTCA | 0.459
AGTCCCTG | -0.223
AATATATT | 0.355
AGAAGTCT | -0.118
ACCATGAT | 0.146
ATTACGCC | 0.254
CGTCACAA | 0.4
TTAATAAA | 0.307
CGATTACC | -0.107
ACCATCTA | -0.207
GTTTGGTA | 0.213
AAATTTAT | 0.234
CTGACACA | 0.0411

Sequence | PBM E-score
GCCGGCAA | -0.108
ACGGCATC | 0.375
CATATTAA | 0.234
CCGGCACA | -0.136
CCTTGCAA | -0.186
ACGTATAT | 0.237
AATCATTA | 0.28
GGTAATTA | 0.215
CATAATTA | 0.304
AGACCACC | -0.137
GCACGGCA | 0.353

Source: the supplement of paper PMC3334620
